# Out of some 2,400 compounds screened, about 180 (7.5%) were called active. Only a selection was taken, and actives are over-represented in it overall. Unmarked numbers belong to inactive results.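 How the source made its calls: active means readout below zero, meaning a drop past 3 SD under the dofetilide-free negative control mean; inactive means the rest.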
# Target: Potassium voltage-gated channel subfamily KQT member 2 (Rattus norvegicus) (UniProt O88943)
# Test: rat KCNQ2 channel inhibition by compounds alone, confirmation, counter-screen for hERG block protector project, cell-based, CHO, FluxOR thallium flux (AID 1946)
# Conditions: CHO-KCNQ2 cells, FluxOR thallium flux fluorescence; at 10 µM; hits give low values; zero marks the 3-SD hit cutoff
# Chain of Potassium voltage-gated channel subfamily KQT member 2 (Rattus norvegicus) (O88943 whole entry, looked up): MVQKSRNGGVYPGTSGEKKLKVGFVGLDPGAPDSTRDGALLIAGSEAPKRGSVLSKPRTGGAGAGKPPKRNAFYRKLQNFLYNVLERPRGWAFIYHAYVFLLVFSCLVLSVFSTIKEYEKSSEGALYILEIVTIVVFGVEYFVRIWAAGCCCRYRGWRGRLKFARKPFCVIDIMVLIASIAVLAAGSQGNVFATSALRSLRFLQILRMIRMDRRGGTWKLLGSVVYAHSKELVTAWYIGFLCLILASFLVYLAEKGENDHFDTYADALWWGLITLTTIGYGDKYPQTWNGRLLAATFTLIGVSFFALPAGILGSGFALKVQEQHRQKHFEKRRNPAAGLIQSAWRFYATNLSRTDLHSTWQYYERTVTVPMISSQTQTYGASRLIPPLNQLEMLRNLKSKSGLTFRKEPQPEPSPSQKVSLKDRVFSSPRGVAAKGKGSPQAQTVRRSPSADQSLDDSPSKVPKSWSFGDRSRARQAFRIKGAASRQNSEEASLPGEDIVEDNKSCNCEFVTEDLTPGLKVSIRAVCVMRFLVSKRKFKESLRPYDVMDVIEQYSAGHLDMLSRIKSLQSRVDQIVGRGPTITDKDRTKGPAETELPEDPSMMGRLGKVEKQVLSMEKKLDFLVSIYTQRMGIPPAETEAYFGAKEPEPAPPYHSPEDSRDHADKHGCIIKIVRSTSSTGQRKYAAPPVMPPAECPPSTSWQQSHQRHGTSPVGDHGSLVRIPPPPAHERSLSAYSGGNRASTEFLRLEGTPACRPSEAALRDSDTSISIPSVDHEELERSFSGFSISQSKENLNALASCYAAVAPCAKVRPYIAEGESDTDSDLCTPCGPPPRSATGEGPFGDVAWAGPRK
row,Compound,activity change vs negative control
1,CC(C)Oc1cccc(C(=O)NC(=S)N2CCN(c3ccc(C(F)(F)F)cc3[N+](=O)[O-])CC2)c1,11.4%
2,O=C(c1csc(Nc2ccccc2Cl)n1)N1CCCC1,0%
3,CCn1c(=S)[nH]c2c(c1=O)C(C)(C)Cc1ccccc1-2,49.8%
4,O=C(COc1ccc(Br)cc1Br)NC(=S)N1CCCc2ccccc21,-2.3% (active)
5,O=S(=O)(c1ccc(F)cc1)N1CCN(c2ccc(F)cc2)CC1,0.8%
6,O=C(NNc1nc2c(F)cccc2s1)c1cc(=O)c2ccccc2o1,4.5%
7,Nc1nc(O)c(N=Nc2ccc(S(N)(=O)=O)cc2)c(=O)[nH]1,-2% (active)
8,O=C(Nc1ccsc1C(=O)O)c1ccccc1Cl,14.8%
9,COc1cc(-c2nnc(SCC(=O)O)n2-c2ccccc2)cc(OC)c1OC,0.6%
10,COc1ccccc1C(=O)COC(=O)c1ccc(-n2cnnn2)cc1,-0.2% (active)
11,COc1cc(C(=O)Nc2ccc(O)cc2C(=O)O)ccc1OC(C)=O,3.8%
12,Cc1ccc(C(C)NC(=O)c2ccc3c(c2)OCO3)cc1C (stereo unspecified),58.4%
13,CC(C)CNC(=S)NC(=O)c1ccc(Cl)cc1,10.6%
14,COc1ccc(C(=O)Nc2ccccc2C(=O)O)cc1Cl,19.2%
15,CCOC(=O)/C(C)=N/NC(=O)c1cccc([N+](=O)[O-])c1,36.5%
16,Cc1cccc(C(=O)NC(=S)N2CCc3ccccc3C2)c1,50.3%
17,O=C(NC(=S)Nc1ccccc1Cl)c1ccco1,32.3%
18,COc1ccc(C(=O)NC(=S)N2CCC(C)CC2)cc1Br,74.7%
19,CS(=O)(=O)N(Cc1ccccc1)c1ccc(C(=O)Nc2ccc(C(N)=O)cc2)cc1,4.2%
20,CCCCCn1c(=S)[nH]c2ncccc2c1=O,48.4%
21,Cc1csc(NC(=S)NC(=O)c2ccccc2)n1,36.6%
22,CCCCNC(=S)NC(=O)c1ccc([N+](=O)[O-])cc1,46.5%
23,COc1ccccc1C(=O)NNC(=O)C(=O)NC(C)(C)C,31.3%
24,S=c1[nH]nc(-c2n[nH]c3c2CCC3)n1/N=C/C=C/c1ccccc1,-4.8% (active)

row,Compound,activity change vs negative control
1,O=C(CCCc1c[nH]c2ccccc12)Nc1ccc(S(=O)(=O)Nc2ncccn2)cc1,-0.6% (active)
2,C=CCN(c1ccc(C(=O)NC(C)C)cc1)S(C)(=O)=O,-2.3% (active)
3,C=CCn1c(=S)[nH]c2sc3c(c2c1=O)CCCC3,60.7%
4,COc1ccc(C(=O)N2CCN(Cc3ccc4c(c3)OCO4)CC2)cc1[N+](=O)[O-],4.4%
5,O=C(NC(=S)Nc1ccccc1F)c1ccc(Br)o1,81.1%
6,S=C(NCCc1ccccc1)NCCN1CCOCC1,11.5%
7,CC12CCC(C(=O)NCc3ccc4c(c3)OCO4)(CC1=O)C2(C)C (stereo unspecified),9.1%
8,Cc1ccc(C(=O)Sc2cccccc2=O)cc1,102%
9,COC(=O)CNc1nc(Cl)nc(Nc2ccc(C)cc2)n1,-0.4% (active)
10,C=CCn1c(O)c(N=NC(=S)Nc2ccccc2F)c2cc(S(=O)(=O)N3CCOCC3)ccc21,-2.3% (active)
11,COc1ccc(C(=O)NC2CC3CCCC(C2)N3Cc2ccccc2)cc1 (stereo unspecified),3.9%
12,CN(Cc1ccccc1)C(=O)CCc1ccccc1,5.4%
13,O=c1oc2ccccc2c(Cl)c1CN1CCCCC1,32.3%
14,O=C(CSc1nc2ccccc2o1)NCc1n[nH]c(=O)c2ccccc12,19.1%
15,CCOC(=O)C1=C(c2ccccc2)NC(=O)NC1c1ccc(O)c(Cl)c1 (stereo unspecified),23.1%
16,Cc1c(C(=O)NC(=S)NCc2cccnc2)oc2ccccc12,5.5%
17,S=c1nc(C2CCCCC2)[nH]c2ccccc12,25.5%
18,CCCCC1(O)CC(C(F)(F)F)=NN1C(=O)COc1ccccc1 (stereo unspecified),-7.8% (active)
19,COc1ccc(C(=O)CC(=O)C(=O)Nc2ccccc2Cl)cc1,73.9%
20,CCOC(=O)c1nnn(CC(=O)Nc2cccc(F)c2)c1C(=O)OCC,14.1%
21,O=C(Nc1nnc(-c2ccccc2)o1)c1ccc(Cl)cc1,13.6%
22,CCCCNC(=S)NNC(=O)c1ccc2c(c1)OCO2,-2.9% (active)
23,CCN1C(=O)/C(=C/c2ccc(C)s2)NC1=S,65.6%
24,COc1cc(C2NC(=O)NC(C)=C2C(=O)OCC2CCCCC2)ccc1O (stereo unspecified),7.4%

row,Compound,activity change vs negative control
1,COCCn1c(=S)[nH]c2sc3c(c2c1=O)CCC(C)C3 (stereo unspecified),81%
2,O=C(Nc1cccc2[nH]ncc12)c1ccc(F)cc1,-2.9% (active)
3,CCOc1cccc(C(=O)Nc2ccc3[nH]ncc3c2)c1,15.6%
4,COc1ccccc1NC(=O)C(=O)NNC(=O)COc1ccc2ccccc2c1,115%
5,Cc1cc([N+](=O)[O-])ccc1-c1ccc(C2Nc3ccccc3C(=O)N2O)o1 (stereo unspecified),24.1%
6,COc1ccccc1-n1cnc2cc(NS(=O)(=O)c3ccc(Br)cc3)ccc21,-2.5% (active)
7,CCOC(=O)c1c(NS(C)(=O)=O)sc2c1CCC(C)C2 (stereo unspecified),40.9%
8,COc1ccccc1Nc1nnc(SCC(=O)Nc2nc(-c3ccc(F)cc3)cs2)s1,9.1%
9,O=C(NC(=S)NCc1ccccc1)c1ccc(Br)o1,93.4%
10,Oc1c(Cl)cc(Cl)cc1C=Nc1ccc(Br)cc1,60.6%
11,CC(C)C(=O)Nc1ccc(NC(=O)CCc2ccccc2)cn1,-1.8% (active)
12,Cc1ccc(-n2c(C)cc(C(=O)CN3CCOCC3)c2C)cc1,10.9%
13,Cc1ccc2[nH]c(=O)c(C(c3nnnn3C3CCCC3)N3CCCc4ccccc43)cc2c1 (stereo unspecified),27.9%
14,CC(=O)c1c(N2CCN(Cc3ccccc3)CC2)[nH]c(-c2ccccc2)nc1=S,50.5%
15,COc1cccc2sc(Nc3nnc(-c4ccc(F)cc4)o3)nc12,69.1%
16,Cc1ccc(-c2c(=O)n(O)c3ccccc3[n+]2[O-])cc1,88.6%
17,CCCOc1ccc(C(=O)NNC(=S)NC(=O)c2ccco2)cc1,-4.6% (active)
18,O=C(C1CC1)N1N=C(c2ccccc2)CC1(O)C(F)(F)C(F)(F)F (stereo unspecified),7.3%
19,Oc1c(Br)cc(Br)cc1C=Nc1ccc2[nH]ncc2c1,54.4%
20,C=CCN(c1ccc(Cl)cc1)S(=O)(=O)c1cccc(C(=O)O)c1,26.2%
21,O=C(c1ccc(Cl)c(S(=O)(=O)N2CCCC2)c1)N1CCN(c2ccccc2F)CC1,14.8%
22,O=C1CC(C(=O)N2CCOCC2)C2(CCCCC2)O1 (stereo unspecified),-1% (active)
23,CCc1cc2cc(C)cc(C)c2[nH]c1=S,29.9%
